Yeast superoxide: caloric restriction mimetics inhibiting age-related superoxide in yeast. S. cerevisiae aged cells, superoxide DHE fluorescence; active compounds read low. superoxide response (% of plate mean), % at 10 µM. hit rate 0.18% among 330,000. AID 2690;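 active means superoxide response under a set limit, about three screen SD below normal, cut at about 65% in these data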;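 further: yeast aged for seven days with compound at 30 °C before DHE staining; 100% = average MFI of all compound-treated wells on the plate with controls excluded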
M18AAP inhibitor: blocks P. falciparum M18 aspartyl aminopeptidase; hit rate 1.2% among 290,000; recombinant PfM18AAP, H-Glu-NHMec fluorogenic cleavage; inhibition, % at 7.35 µM; AID 1822;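 active means inhibition above the campaign mean inhibition over all tested compounds plus 3 SD, cut at about 28% in these data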;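 further: 0% = plate median of test compound wells and 100% = 2 mM ZnCl2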
NRP1-CendR mod: modulators of CendR peptide binding to human neuropilin-1. FAM-RPARPAR peptide binding to NRP-1, fluorescence polarization. inhibition, % at 25 µM. hit rate 0.85% among 360,000. AID 602438;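 active means inhibition or corrected inhibition above about 18%, plus a signal ratio from 0.5 to 1.5, limit read from the data, passing the limit was not always enough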
ALR H2O2 inh: human ALR oxidase inhibition via reduced H2O2; purified ALR, DTT oxidation, H2O2 HRP-luminol luminescence; P55789; inhibition, % (concentration not given with the values); AID 485317; hit rate 3.8% among 290,000;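 active means mean replicate inhibition above about 79%, with every replicate also reaching it, limit read from the data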
APOBEC3A inh: inhibitors of human APOBEC3A DNA deaminase; recombinant A3A, FAM/TAMRA ssDNA deamination fluorescence; inhibition, % at 20 µM; hit rate 0.41% among 330,000; AID 493011;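 active means at least 40% inhibition at 20 µM here, with at most 30% in a related deaminase screen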;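 further: plate controls were A3A with DMSO for no effect and wells lacking A3A enzyme for full effect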
APOBEC3G inh: blocks human APOBEC3G single-stranded DNA deamination | hit rate 0.28% among 330,000 | AID 493012 | inhibition, % at 20 µM | recombinant A3G, ssDNA deamination FAM/TAMRA fluorescence;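 active means inhibition of at least 40% at 20 µM, with no more than 30% in the related APOBEC3A deaminase screen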;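 further: plate controls were DMSO wells with A3G for no effect and wells lacking A3G enzyme for full effect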
APOBEC3G confirm: confirmation of human APOBEC3G DNA deaminase inhibitors. shares compounds with APOBEC3G inh. recombinant A3G ssDNA deaminase, UDG/FAM-TAMRA fluorescence. inhibition, % at 20 µM. hit rate 72% among 890. AID 493152;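 active means inhibition reaching a set limit in any replicate at 20 µM, the limit being 80% of the first screen's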
UDG A3G counter: inhibits E. coli UDG, flagging false APOBEC3G inhibitors. shares compounds with APOBEC3G inh. UDG counterscreen, FAM/TAMRA oligo fluorescence. inhibition, % at 20 µM. 710 tested, under 10 active. AID 504715;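 active means compounds giving 40% or more inhibition at 20 µM in any one of the three replicates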;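 further: plate controls were DMSO wells with UDG and oligo for no effect and DMSO wells lacking both for full effect; inhibitors lower the FAM signal released by uracil excision and alkaline cleavage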
Starred values were filed as active, the others as inactive; / = no result given. Hits are enriched below; roughly 5.2% of the tested compounds scored in any of these assays.

SMILES	Yeast superoxide	M18AAP inhibitor	NRP1-CendR mod	ALR H2O2 inh	APOBEC3A inh	APOBEC3G inh	APOBEC3G confirm	others
Cn1c(NN=O)nc2ccccc21	106	8	-8	-10	2	59*	28*	UDG A3G counter=-1
O=C1c2ccccc2-c2cc3ccccc3cc21	/	/	20	/	/	/	/
Clc1cccc(N2CCNCC2)c1Cl	93	-8	6	-1	1	-7	/
O=c1[nH]c(=O)n(CCC2=CCCCC2)c(O)c1/C=N/Nc1cccc2ccccc12	93	6	-33	3	2	42*	27
O=c1[nH]c(=S)n(C2CC2)c(O)c1/C=N/Nc1cccc2ccccc12	92	6	-8	-5	2	55*	2
O=C(NCCCn1ccnc1)C(Cl)(Cl)Cl	97	-5	-1	-5	4	44*	-1
COc1ccc(/C=N/N=C(/N)N[N+](=O)[O-])c(OC)c1	98	-7	-9	-5	-1	-3	/
C/C=C1/CN2C3CC1C(CO)(C(=O)OC)C2Cc1c3n(C)c2ccccc12 (stereo unspecified)	123	/	-3	-22	-3	-10	/

Bioassay records (PubChem)
